Screening data from PubChem BioAssay.
Tau fluor cs: Counterscreen qHTS for Inhibitors of Tau Fibril Formation, Fluorescence Polarization; tau K18 P301L Alexa594 fluorescence, heparin fibrillization; Potency, µM (highest dose often 57.7 µM); actives 0.93% (n = 280,000); AID 1463, 2008; further: nearly all actives have a fitted effect of over 55% in size
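Human K18 P301L tau (15 uM unlabeled plus 0.24 uM Alexa 594-labeled, final) in 100 mM sodium acetate pH 7 was mixed with compound and 20 uM heparin and incubated 6 hr at 37 C.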
Sfp PPTase inh: qHTS Assay for Inhibitors of Bacillus subtilis Sfp phosphopantetheinyl transferase (PPTase); Biochemical Sfp PPTase activity, qHTS; Potency, µM, most hits filed as inhibitors; actives 3.5% (n = 310,000);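 further: the enzyme is Sfp with the accession as filed and its product quenches rhodamine fluorescence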
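After 15 min at room temperature with compound, 15 nM Sfp received 5 uM rhodamine-CoA plus 12.5 uM BHQ-2-ybbR (50 mM Hepes pH 7.6, 10 mM MgCl2). Rate came from the fluorescence difference over 30 min, ex 525/em 598 nm.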
FBPA coupling cs: qHTS Assay for Inhibitors of Fructose-1,6-bisphosphate Aldolase from Giardia Lamblia: Coupling assay counterscreen; actives 0.67% (n = 290,000); coupling enzyme system counterscreen, AmpLite Red fluorescence; activity change, negative = inhibition, % at 58.2 µM, hits read low; in the data active means activity change below about -30%
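Compounds tested against the coupling enzymes alone at 57.5 uM final; readout was AmpLite Red fluorescence (525/598 nm) after 20 min at RT.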
Tau fibril FP: qHTS for Inhibitors of Tau Fibril Formation, Fluorescence Polarization; Microtubule-associated protein tau (Homo sapiens), P10636; K18 P301L tau heparin fibrillization, Alexa594 FP, 6 h; Potency, µM (top dose mostly 57.7 µM), hits mostly inhibitors; actives 0.39% (n = 280,000); further: nearly all actives have a fitted effect of over 55% in size
Target sequence (P10636 561-689 P618L limits assumed): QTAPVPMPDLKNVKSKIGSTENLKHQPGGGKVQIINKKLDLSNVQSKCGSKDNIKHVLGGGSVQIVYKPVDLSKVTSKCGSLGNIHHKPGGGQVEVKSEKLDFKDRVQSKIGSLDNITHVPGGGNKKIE
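Human tau K18 […] P301L fragment, 15 uM unlabeled plus 0.24 uM Alexa 594-labeled tau (final), with compound and 20 uM heparin in 100 mM sodium acetate pH 7; 6 hr at 37 C, then Alexa 594 FP read.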
Tau ThT inhib: qHTS for Inhibitors of Tau Fibril Formation, Thioflavin T Binding. recombinant tau K18 P301L (four-repeat tau fragment), heparin-induced fibrillization, ThT fluorescence. Potency, µM (highest dose often 57.4 µM), usual class: inhibitors. actives 2.1% (n = 270,000). Microtubule-associated protein tau (Homo sapiens), P10636. AID 1460, 2008; further: nearly all actives have a fitted effect of over 55% in size
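Tau K18 P301L fragment (15 uM unlabeled plus 0.24 uM Alexa 594-labeled) in 100 mM sodium acetate pH 7 with compound, fibrillization induced by 20 uM heparin for 6 hr at 37 C. Thioflavin T (30 uM) added, fluorescence read after 1 hr (ex 450, em 510 nm).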
A number is an active result; 0 = inactive; ? = inconclusive; - = no result shown; [ ] = dose if it differs, or a comment. Only some compounds are listed: those with a hit (about 5.2% of all), similar ones and a draw of the others. Unless noted, the call rests on the fitted dose curve; in most records, active means well fitted curve in the direction sought with a large enough effect; inconclusive means small, poorly fitted or top-dose-only effect, or another doubt; inactive means no such curve, though single readings can be large; an effect the other way counts as inactive or inconclusive.

SMILES	Tau fluor cs	Sfp PPTase inh	FBPA coupling cs	Tau fibril FP	Tau ThT inhib
Cc1ccc(-c2nnc3ccccc3c2C(=O)Nc2cccc(Cl)c2)cc1	0	-	-	0	0
CCCOC(=O)c1ccc(O)c(OC)c1	0	0	0	0	0
CCCCCCC#CC1C=CC(OC(C)=O)C(COC(C)=O)O1 (stereo not drawn)	0[11.6 µM]	?	0	0[11.6 µM]	?
Cc1cccc(NC(=O)CSc2ccc(-c3ccco3)nn2)c1C	0	22µM	0	0	0
NC(=O)COC(=O)c1ccc2noc(-c3ccccc3)c2c1	-	0	0	-	-
Cc1ccc(-n2nc(-c3ccco3)cc2C(=O)O)c(C)c1	0	10µM	0	0	?
COc1ccccc1NC(=O)c1ccccc1NC(=O)c1cc(Cl)ccc1NC(=O)c1ccco1	0	15.8µM	0	?	0
Cc1cc(NS(=O)(=O)c2ccc(Nc3nc(-c4ccc(O)cc4)cs3)cc2)no1	0	0	0	0	0
O=[N+]([O-])c1ccccc1-c1ccc(C(=S)N2CCCCC2)o1	?	25µM	0	0	?
Cc1cc(C)c2nc(-c3ccccn3)cc(C(=O)NCc3ccco3)c2c1	0	56µM	0	?	?
COc1cc(C(=O)N(Cc2cccnc2)Cc2cc3cc4c(cc3[nH]c2=O)OCCO4)cc(OC)c1OC	0	0	-50.3	0	0
CC1(Cn2ccnn2)[C@H](C(=O)O)N2C(=O)C[C@H]2S1(=O)=O (stereo partly drawn)	0	0	0	0	0
CCC(C)(C)n1nnnc1C(c1cc2ccc(OC)cc2[nH]c1=O)N1CCc2ccccc2C1 (stereo not drawn)	0	4.5µM	0	0	?
CCN(CC)S(=O)(=O)c1cc([N+](=O)[O-])ccc1NNC(=O)Nc1ccccc1OC	?	50µM	0	0	?
COc1cc(/C=N/Nc2nc3c(c(=O)n(C)c(=O)n3C)n2Cc2ccccc2)ccc1OC(=O)c1ccco1	7.94µM[quencher]	0	0	?	?
Cc1cccc(NC(=O)Cc2coc3ccc4ccccc4c23)n1	0	56µM	0	0	0
Cc1ccccc1-c1cncnc1NCc1ccccc1	-	0	0	-	-
CCCC(=O)Nc1sc(C)c(C)c1C#N	0	0	0	0	0
Cc1cc(C)nc(SCNC(=O)c2ccc(Cl)cc2)n1	0	56µM	0	0	0
O=C(N/N=C/c1ccc([N+](=O)[O-])s1)c1ccccc1	0	?	0	0	?
O=C(NC(=S)Nc1cccc([N+](=O)[O-])c1)c1ccco1	0	?	0	0	0
CCNC(=S)N/N=C/c1cccc(/C=N/NC(=S)NCC)c1	0	40µM	0	0	0
Cc1cc(N2CCCCC2)nc2ccc(NC(=O)c3ccc(F)cc3)cc12	15.8µM[quencher]	-	-	?	?
CCC(C)N=C1SCC(C)(/C=N/O)S1 (stereo not drawn)	0	0	0	0	?
CC[n+]1c(/C=C(\C)OC)sc2ccccc21	0	0	0	0	?
SMILES	Tau fluor cs	Sfp PPTase inh	FBPA coupling cs	Tau fibril FP	Tau ThT inhib
CNc1ccc(Br)cc(C(=O)/C=C/c2cccc(OC)c2OC)c1=O	?	13µM	-32	?	14µM
Cn1c(SCC(=O)c2ccc(O)c(O)c2)nnc1-c1ccccc1	-	79µM	0	-	-
Cc1cc(C(=O)N/N=C/c2ccc(N(C)C)o2)cs1	-	12.6µM	-	-	-
CC(C)CNC(=O)N1CCN(S(=O)(=O)c2ccc3c(ccn3C)c2)CC1	0	-	-	0	0
COc1ccccc1-c1cc(C(=O)NC2CCN(C)CC2)c2ccc(Cl)c(C)c2n1	-	56µM	0	-	-
COc1cccc(/C=N/NC(=O)c2cc3cc([N+](=O)[O-])ccc3s2)c1O	?	?	0	0	2.2µM
Clc1ccc(SCc2cn3ccccc3n2)cc1	0	0	0	0	?
Cc1ccc(OC(=S)Nc2ccc(F)cc2)cc1	0	0	0	0	0
Cc1cnc(CNc2ncnc3ccc(-c4ccccc4C(F)(F)F)cc23)cn1	-	0	0	-	-
CN(C)Cc1ccccc1-c1cc(Nc2ccccc2)ncn1	0	0	0	0	0
CCOC(=O)C1=C(C)N(c2ccc(OC)cc2)C(=O)/C1=C\c1cccs1	0	0	0	?	?
N#CC1=C(S)N(c2ccccc2)C(c2ccc(-c3cc(Cl)ccc3Cl)o2)NC1=O (stereo not drawn)	0	28µM	0	?	?
COc1cc(/C=N/Nc2ncc(C(F)(F)F)cc2Cl)cc(OC)c1O	?	89.1µM	0	0	?
COc1ccc(-c2ccc(C(C)=O)cc2)cc1C1C2C=CCC(C)C2C(=O)N1Cc1ccccc1 (stereo not drawn)	-	0	0	-	-
Cn1c(O)c(C2=c3ccccc3=NC2=O)[nH]c1=S	0	0	0	0	?
COc1ccc(Cl)cc1S(=O)(=O)NCc1ccc2c(c1)CCN2C(=O)c1cccc(C)c1	0	-	-	0	0
C=CCn1c(C)cc(-c2csc(NCC)n2)c1C	?	?	0	0	?
Oc1cc2c(cc1O)[C@H](c1ccccc1)CNCC2	0	79µM	0	0	?
COc1ccc(S(=O)NC2CCCCC2)c(OC)c1C (stereo not drawn)	0	50µM	0	0	?
Oc1ccc(N2CCN(c3ncnc4sc5c(c34)CCC5)CC2)cc1	?	56µM	0	0	?
CCn1cc(C(=O)NC(=S)Nc2ccccc2[N+](=O)[O-])cn1	-	79µM	-	-	-
Cc1[nH]c2ccccc2c1C(=O)CSC(=S)N1CCCCC1	22µM[quencher]	0	0	40µM	?
COc1cc(/C=C/C(=O)Nc2nnc(CC(C)(C)C)s2)cc(OC)c1OC	0	45µM	0	0	0
COCCNc1cc(N2CCN(C3CCCCC3)CC2)c2noc3c2c1C(=O)c1ccccc1-3	0	-	-	0	11µM
N#Cc1cc(N)ccc1Sc1ccccc1	?	0	0	?	0
SMILES	Tau fluor cs	Sfp PPTase inh	FBPA coupling cs	Tau fibril FP	Tau ThT inhib
C1CSC2(N1)C1CC3CC2CC(C1)C31NCCS1 (stereo not drawn)	0	20µM	0	?	?
Cc1ccc(C)c(NC(=O)n2ncc3cc(Cl)ccc32)c1	0	-	-	0	?
Cc1ccc(OCCn2ccnc2)c(C)c1	-	0	0	-	-
Cc1ccc2cc(C=O)c(N(C)C)nc2c1	0	0	0	0	0
CC1=C(C(=O)Nc2ccccc2C)C(c2ccc[nH]2)n2ncnc2N1 (stereo not drawn)	0	-	-	0	0
CCC(C)NCCOCCOc1ccc(Cl)c2ccccc12 (stereo not drawn)	0	20µM	0	0	0
O=C(O)c1cc(-c2cccs2)nn1-c1cccc(Cl)c1	0	89µM	0	0	0
